Smad3 FoxH1 inh = Smad3/FoxH1 peptide binding inhibitors, primary screen, biochemical, TR-FRET | inhibition, % at 25 µM | hit rate 0.29% among 88,000 | TR-FRET Smad3/Dy647-FoxH1 peptide binding, europium anti-His | Mothers against decapentaplegic homolog 3 (Homo sapiens), P84022;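 active means compounds that reduce the energy-transfer binding signal between the protein and its labelled peptide by more than half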;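 further: 0% = Smad3 plus labelled peptide maximal FRET and 100% = peptide-only background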
ERa coact inh = ERα–SRC-1 coactivator interaction inhibitors, primary screen, biochemical, TR-FRET, ERα LBD, estradiol-bound; TR-FRET ER-alpha LBD / SRC-1 peptide; inhibition, % at 25.6 µM; hit rate 1.7% among 86,000; in the data active means inhibition above about 50%;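 further: 0% = receptor plus peptide control and 100% = peptide only without receptor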
Target sequence (P03372 whole entry, looked up, the tested form may be a part): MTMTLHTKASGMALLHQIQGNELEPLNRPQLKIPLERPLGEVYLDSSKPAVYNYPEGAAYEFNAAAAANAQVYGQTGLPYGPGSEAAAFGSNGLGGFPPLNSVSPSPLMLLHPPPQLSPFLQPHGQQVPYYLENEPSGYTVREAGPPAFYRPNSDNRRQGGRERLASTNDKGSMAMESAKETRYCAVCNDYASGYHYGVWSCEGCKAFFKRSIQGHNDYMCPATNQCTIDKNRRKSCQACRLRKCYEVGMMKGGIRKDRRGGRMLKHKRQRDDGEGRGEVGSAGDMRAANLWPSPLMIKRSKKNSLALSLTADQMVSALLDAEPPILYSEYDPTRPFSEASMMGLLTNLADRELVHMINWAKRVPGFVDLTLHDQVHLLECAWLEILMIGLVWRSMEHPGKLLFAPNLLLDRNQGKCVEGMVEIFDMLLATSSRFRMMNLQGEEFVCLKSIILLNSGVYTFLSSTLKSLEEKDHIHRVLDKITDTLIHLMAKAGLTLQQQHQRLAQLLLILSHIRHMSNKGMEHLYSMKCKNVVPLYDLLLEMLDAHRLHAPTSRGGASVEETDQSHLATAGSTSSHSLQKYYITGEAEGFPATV
ERa coact pot = enhancers of ERα–SRC-1 coactivator binding, primary screen, biochemical, TR-FRET, ERα LBD, low estradiol. Estrogen receptor (Homo sapiens), P03372. TR-FRET ERalpha-LBD/SRC-Cy5 coactivator binding, 2 h; 100 = basal binding, no effect. coactivator binding (% of control), % at 25.6 µM. hit rate 1.3% among 86,000; in the data active means activity above about 200%;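 further: binding measured in presence of low estradiol as agonist stimulus; 0% = peptide alone without receptor and 100% = receptor with peptide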
MRP1 act = H69AR viability gain despite doxorubicin, primary screen, MRP-1 activator project, H69AR cells, CellTiter-Glo; viability rescue; viability increase, % at 10 µM; hit rate 0.61% among 140,000;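 active means viability gain under doxorubicin at or above a set limit, the compound median plus 3 SD, cut at about 4.7% in these data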;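 further: MRP-1 overexpressing cells given doxorubicin 25 µM after compound pretreatment; 18-22 h compound pretreatment then 72 h with doxorubicin before readout; 0% = doxorubicin-only wells and 100% = vehicle-treated cells without doxorubicin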
ERb coact inh = inhibitors of ERβ-SRC1 coactivator interaction, primary screen, biochemical, TR-FRET, ERβ LBD, SRC-1 peptide; AID 633, 2007; hit rate 1.3% among 86,000; TR-FRET ER-beta LBD / SRC1-Cy5 peptide binding; receptor agonist-loaded with 1 µM estradiol; inhibition, % at 25.6 µM;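 active means compounds whose percent inhibition of the receptor-coactivator binding signal exceeds about 50% in the single-dose screen, limit read from the data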;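 further: 0% = receptor plus peptide wells without compound and 100% = peptide-only wells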
MRP resist rev = reversal of MRP1-mediated doxorubicin resistance, primary screen, H69AR cells, doxorubicin co-treatment; H69AR cells + 2 uM doxorubicin, CellTiter-Glo, 72 h; hit rate 0.04% among 85,000; differential viability (reversal), % at 10 µM;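 active means viability drop by adding the cancer drug above about 55%, with treated viability meeting a 40% cutoff, limit read from the data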;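 further: viability without doxorubicin minus viability with 2 µM doxorubicin for each compound; larger differential means the compound sensitizes cells more to doxorubicin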
An asterisk follows results filed as active; · = no result given; [ ] = another dose, or the depositor's remark. The list is not random: actives were taken first. Their share in the collection is about 2.9%.

SMILES	Smad3 FoxH1 inh	ERa coact inh	ERa coact pot	MRP1 act	ERb coact inh	MRP resist rev
CC(=O)Nc1ccc2[nH]c(C)cc(=O)c2c1	3	77*	33	-1	44	24
CCSc1nc2c(cnn2-c2ccc(C)c(C)c2)c(=O)[nH]1	17	70*[fluorescence artefact?]	239*[fluorescence artefact?]	-4	65*[fluorescence artefact?]	0
COc1ccc(Br)cc1C(=O)Nc1cccc(-c2nnc(-c3ccco3)o2)c1	-6	69*[fluorescence artefact?]	115	·	53*[fluorescence artefact?]	-2
O=C(/C=C1\NC2(CCCC2)Cc2ccccc21)N1CCOCC1	34	-2	98	-2	83*[fluorescence artefact?]	6
O=c1[nH]c2cc3c(cc2cc1CN(Cc1ccccc1)Cc1nnnn1Cc1ccco1)OCCO3	4	20	216*	-5	26	-33
C/C(N)=C(/C#N)C(=O)CSc1nnnn1-c1ccc(C)cc1	11	51*[fluorescence artefact?]	59	-4	64*	10
Clc1cccc(CSc2nnc(-c3c[nH]c4ccccc34)o2)c1	·	·	·	-1	·	·
CC(C(=O)N1c2ccccc2CCc2ccccc21)n1nnc(-c2ccc(N(C)C)cc2)n1 (centres undefined)	0	-1	116	8.2*	6	0
Cc1ccc2[nH]c(=O)c(CN(CCc3ccccc3)C(=O)N3CCOCC3)cc2c1	6	1	98	-1	0	-12
COc1cc(C2SCCCCCCCCCCSC(c3ccc(O)c(OC)c3)SCCCCCCCCCCS2)ccc1O (centres undefined)	-10	·	·	·	·	·
CCOc1ccc(NC(=O)CCCc2cc(-c3ccc(OCC)cc3)on2)cc1	0	25	204*	-5	18	10
CCN(CC)C(=O)CSc1nc(N)c(C#N)c(-c2cccs2)c1C#N	3	17	221*[fluorescence artefact?]	-2	2	-18
Cc1nccn1CCC(=O)O	-7	6	115	-2	7	0
CCc1cccc2c(C(=O)COC(=O)c3nn(C)c(=O)c4ccccc34)c[nH]c12	-3	2	115	0	-4	7
CN1C(=O)c2c(sc3c2CCCC3)NC1c1ccccc1O (centres undefined)	-10	19	61	-2	78*[fluorescence artefact?]	-16
O=C1C(Cc2cccc([N+](=O)[O-])c2)SC(=Nc2ccccc2)N1c1ccccc1 (centres undefined)	·	·	·	6.4*	·	·
Clc1ccc(Cl)c(SCCCN2CCNCC2)c1	4	·	·	·	·	·
Cc1c(C(=O)OCC2CCCO2)[nH]c2c1C(=O)CC(c1ccco1)C2 (centres undefined)	-5	54*	65	-1	50*[fluorescence artefact?]	-35
O=C(O)[C@H](/C=C/c1ccccc1)c1ccccc1	-10	·	·	·	·	·
Cc1cc(C)c(O)c(-c2cc(C(=O)Nc3ccc(S(=O)(=O)N4CCOCC4)cc3)[nH]n2)c1	8	4	123	-2	-1	-24
Cc1ccc(-n2ncc3c(=O)[nH]c(SCC(=O)N4CCCC4)nc32)cc1C	0	0	115	-4	-7	-8
O=C1C(N2CCOCC2)=C(n2nnc3ccccc32)C(=O)c2ccccc21	52*	-19	97	-3	-14	0
C=CCNc1nc(-c2cccc(OC)c2O)nc2ccccc12	-1	58*	85	-2	29	-20
O=c1cc(C(Cl)(Cl)Cl)oc2c1ccc1ccccc12	·	·	·	-3	·	·
O=C(Nc1nccs1)c1ccc2nccnc2c1	8	40	43	-1	60*	8
N=C1C(c2nc3ccccc3[nH]2)=C(O)CN1c1ccccc1	1	0	124	-2	0	-34
Cc1ccc(/C=N/Nc2ncc(Cl)cc2Cl)s1	3	-7	104	-5	-10	-5
O=C(O)Cc1[nH]cnc1C(=O)O	9	·	·	·	·	·

Screening results deposited in PubChem BioAssay by several laboratories.
